# Vaccinia Venus = qHTS for Stage-Specific Inhibitors of Vaccinia Orthopoxvirus: Venus Reporter Primary qHTS; Potency, µM (titrated, usually from 36.5 µM), actives largely listed as inhibitors; actives 0.46% (n = 330,000); Vaccinia virus Venus reporter expression, fluorescence; calls by dose curve; tested in A549 cells; also: nearly all actives have a fitted effect of over 30% in size
# Marburg entry inh = qHTS for inhibitors of binding or entry into cells for Marburg Virus; Marburg virus pseudotyped entry inhibition, cell reporter; Potency, µM (titrated, usually from 37.8 µM), most hits filed as inhibitors; actives 1.8% (n = 300,000); AID 540276, 2011; calls by dose curve; tested in HEK293 cells
# Lassa entry inh = qHTS for Inhibitors of binding or entry into cells for Lassa Virus; Lassa virus pseudotype entry inhibition, cell reporter; Potency, µM (highest dose often 37.9 µM), usual class: inhibitors; actives 1.2% (n = 300,000); AID 540256, 2011; calls by dose curve; tested in HEK293 cells; also: nearly all actives have a fitted effect of over 50% in size
# FMDV antiviral = High Throughput Screening for Foot and Mouth Disease Virus Antivirals; FMDV antiviral cell-based qHTS; Potency, µM (series often up to 57.9 µM), most hits filed as inhibitors; actives 1.2% (n = 410,000); AID 1159524, 2015; calls by dose curve; tested in HEK293T cells; also: read-out not given here; nearly all actives have a fitted effect of over 45% in size
# VACV mCherry inh = qHTS for Stage-Specific Inhibitors of Vaccinia Orthopoxvirus: mCherry Reporter Primary qHTS; Vaccinia virus mCherry reporter infection, fluorescence; Potency, µM (highest dose often 36.5 µM), most hits filed as inhibitors; actives 0.63% (n = 310,000); calls by dose curve; tested in A549 cells; also: nearly all actives have a fitted effect of over 35% in size
# HCMV inh = qHTS Assay for inhibitors of the human cytomegalovirus (HCMV); activity change, negative = inhibition, % at 57.5 µM; actives 4.5% (n = 410,000); HFF cells, HCMV-luciferase reporter, 72 h; stronger effect = lower value; in the data active = activity change below about -60%; inconclusive = no clear call, values can overlap the other calls; inactive = above about -39%
#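 Inhibition of viral replication was scored as loss of reporter luminescence in HFFs infected with HCMV-luciferase (MOI 1 PFU/cell) for 72 h; compounds tested at 2 doses, normalized to buffer and Salinomycin controls.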
# Numbers stand for hits; i = inactive; ? = inconclusive; nt = no result given; ! = a repeat was not active; [ ] = dose if it differs, or a comment. Most compounds without a hit are left out; they make up all but 6.5% or so of the library.
SMILES,Vaccinia Venus,Marburg entry inh,Lassa entry inh,FMDV antiviral,VACV mCherry inh,HCMV inh
O=c1c2ccccc2oc2ccc(-c3ccoc3)cc12,i,nt,nt,nt,i,nt
COc1ccc(-c2nc(CN3CCN(c4cc(C)nc(C)c4)CC3)c(C)o2)c2ccccc12,11µM,?,11µM,i,?,?
COc1cccc(N=C(N)N=C(N)N)c1,nt,nt,nt,i,nt,i
CC(=O)Nc1nc(-c2ccccc2)c(-c2ccccc2)o1,i,i,i,i,i,i
CSCCC(c1nnnn1Cc1ccccc1)N1CCC(n2c(=O)[nH]c3ccccc32)CC1 (centres undefined),i,nt,nt,i,i,-90
CCCOc1ccc(CNC(=O)CN2C(=O)c3cccnc3Oc3ccc(C)cc32)cc1,i,nt,?,i,i,?
Cc1cc(N2CCN(Cc3nc(-c4ccc(Cl)cc4)oc3C)CC2)cc(C)n1,?,4µM,?,i,i,?
CNC(=S)N(CCc1c(C)[nH]c2ccc(C)cc12)Cc1ccco1,i,i,i,i,i,i
CCOc1ccccc1CN1CCNC(=O)C1CC(=O)NC1CCCCCCC1 (centres undefined),i,i,i,i,i,-62.1
O=C(Nc1csc([N+](=O)[O-])c1)Nc1ccccc1Cl,i[7.34 µM],?,i,i,i[7.34 µM],-67
Cc1ccc(S(=O)(=O)c2nnn(-c3ccc(F)c(Cl)c3)c2N)cc1,i,nt,?,i,i,i
CSCCC(c1nnnn1Cc1ccccc1)N1CCC2(CC1)C(=O)NCN2c1ccccc1 (centres undefined),i,nt,nt,i,i,i
COc1cc(C2c3cc4c(cc3OC(C)(N3CCCC3)C2C)OCO4)cc(OC)c1OC (centres undefined),?,?,?,i,?,-68
O=C1C=C2C=C[C@@H]3CC2(O1)[C@H]1CCCCN31,i,nt,nt,?,?,-94
Cc1ccc(-c2nn(C)c(=O)c3ccccc23)cc1CNC(=O)c1ccccc1,i,?,11.2µM,i,i,i
Cc1ccc(-c2nn(CC(=O)NCc3cc(-c4nn(C)c(=O)c5ccccc45)ccc3C)c(=O)c3ccccc23)cc1,?,3.16µM!,?,15.8µM,?,-95.3
CCOc1ccccc1Nc1cc2n(c(=O)n1)CCc1cc(OC)c(OC)cc1-2,i,?,?,i,i,i
COc1ccc(-c2noc(CSc3nnc(-c4ccc(Cl)cc4)n3C)n2)cc1OC,i,i,i,i,i,i
COC(=O)c1cn(-c2ccccc2)nc1-c1ccc(OC)cc1,i,nt,nt,i,i,i
O=[N+]([O-])c1ccc(-c2ccccc2)c([As](=O)(O)O)c1,i,nt,nt,i,i,-91
C[C@H](NC(=O)[C@@H]1Cc2ccccc2CN1C(=O)OC(C)(C)C)C(=O)NCc1ccco1,nt,nt,nt,i,nt,i
COc1cc(C2C3=C(COC3=O)OC(C)(C)Oc3cc4c(cc32)OCO4)cc(OC)c1OC (centres undefined),?,?,?,i,?,-80
COc1ccc(-c2nn(-c3ccccc3)cc2/C=N/O)cc1,nt,nt,nt,14µM,nt,i
C#CCN1C(=O)[C@]2(OCCC=C[C@@H]2C)c2cc(OC)ccc21,nt,i,nt,nt,nt,nt
Cc1c(C(=O)NCc2cccc(Cl)c2)sc(=O)n1Cc1ccc(C(=O)N(C)C)cc1,i,nt,nt,?,i,i
SMILES,Vaccinia Venus,Marburg entry inh,Lassa entry inh,FMDV antiviral,VACV mCherry inh,HCMV inh
COc1ccc(CCN2C(=O)CS/C2=N\NC(=O)c2ccc(C(C)(C)C)cc2)cc1OC,i,i,i,32µM,i,i
C=C1C(=O)O[C@@H]2C[C@@H](C)[C@@H]3C=CC(=O)[C@@]3(C)[C@@H](OC(=O)CC(=O)O[C@H]3[C@@H]4C(=C)C(=O)O[C@@H]4C[C@@H](C)[C@@H]4C=CC(=O)[C@]43C)[C@H]12,2.51µM,nt,nt,?,?,-98.0
O=C(CC1(O)C(=O)N(CCc2ccccc2)c2ccc(Br)cc21)c1ccccc1O (centres undefined),i,i,?,i,i,-77
COc1cc(NC(=O)c2cc3ccccc3cc2O)c(OC)cc1Cl,nt,nt,nt,13µM,nt,-101
O=C(CC1(O)C(=O)N(Cc2ccccc2)c2ccc(Br)cc21)c1ccccc1 (centres undefined),i,i,i,i,i,i
[O-]C(=C(C(=S)Nc1cccc2ccccc12)[n+]1ccccc1)c1ccc2c(c1)OCCO2,i,i,i,i,?,nt
C=CCn1c(CNC(=O)c2ccccc2F)nnc1SCC(=O)NC(C)c1ccccc1 (centres undefined),i,i,i,i,i,i
CC(C)(Oc1ccc(Cl)cc1)C(=O)N/N=C/c1cn[nH]c1-c1ccccc1,nt,i,?,i,nt,i
C#CCN1C(=O)C(O)(CC(=O)c2ccc(OC)c(OC)c2)c2ccccc21 (centres undefined),nt,?,i,?,nt,i

# Bioassay records from PubChem BioAssay.
